Screens (PubChem BioAssay)
Only a selection was taken, and hits are over-represented in it overall.
Giardia FBPA inh-1 = Giardia lamblia aldolase inhibition | AID 2451 | Potency, µM (top dose mostly 59.6 µM), inactives show at the top dose activity, negative = inhibition, usual class: inhibitors | purified Giardia FBPA | actives 0.71% (n = 290,000); note: nearly all actives have a fitted effect of over 55% in size
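Giardia FBPA (40 nM reagent) was preincubated 10 min at RT with compound (up to 57.5 uM final), then substrate plus GAPDH/TPI/NAD/arsenate coupling system with diaphorase/resazurin was added; resorufin fluorescence (525/598 nm) was read after 20 min.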
Cruzain inh Det = inhibitors of Trypanosoma cruzi cruzain with detergent; P25779; purified cruzain, Z-FR-AMC fluorescence, 0.01% Triton; Potency, µM, inactives show max response, negative = inhibition, actives largely listed as inhibitors; actives 0.43% (n = 200,000); AID 1478;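 note: plate controls were neutral wells for no effect and buffer without enzyme for full effect; nearly all actives have a fitted effect of over 40% in size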
Target sequence (P25779 123-467 limits assumed): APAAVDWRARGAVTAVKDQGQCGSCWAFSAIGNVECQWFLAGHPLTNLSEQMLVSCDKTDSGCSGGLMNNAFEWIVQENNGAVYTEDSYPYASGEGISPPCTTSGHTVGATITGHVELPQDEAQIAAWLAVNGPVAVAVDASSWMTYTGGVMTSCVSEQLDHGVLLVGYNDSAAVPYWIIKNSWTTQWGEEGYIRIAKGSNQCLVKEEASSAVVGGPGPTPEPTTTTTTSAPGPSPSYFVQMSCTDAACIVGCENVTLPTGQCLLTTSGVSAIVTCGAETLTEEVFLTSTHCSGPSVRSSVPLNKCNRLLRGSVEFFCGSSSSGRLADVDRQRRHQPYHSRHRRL
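Detergent-containing arm of a paired screen for aggregation-based inhibition: 0.01% Triton X-100 present. Cruzain at 1.5 nM cleaved 2 uM Z-FR-AMC at pH 5.5 with 5 mM DTT; AMC fluorescence gain over 60 s measured activity.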
Cruzain inh noDet = blocks cruzain activity in detergent-free assay; Potency, µM, inactives show max response, negative = inhibition, actives largely listed as inhibitors; P25779; actives 2.3% (n = 200,000); purified cruzain, Z-FR-AMC fluorescence, no detergent;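 note: plate controls were enzyme without inhibitor for no effect and buffer without enzyme for full effect; nearly all actives have a fitted effect of over 40% in size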
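Detergent-free condition (0.00005% Triton X-100) in acetate buffer pH 5.5 with DTT. 1.5 nM enzyme and compound were pre-mixed 15 min, then 2 uM Z-FR-AMC substrate added; reaction progress from fluorescence change between first and third reads (60 s).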
Giardia growth = Giardia lamblia growth inhibition. Giardia lamblia trophozoite growth inhibition. Potency, µM (top dose mostly 57.5 µM), for the others: at the highest dose activity change, negative = inhibition, most hits filed as inhibitors. AID 2785. shares compounds with Giardia FBPA inh-1. actives 5% (n = 1,500);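 note: trophozoites exposed to compound for 48 h at 37 °C; nearly all actives have a fitted effect of over 70% in size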
Mammal cell tox = counter-screen for Giardia aldolase inhibitors: mammalian cell toxicity; mammalian cell viability counter-screen, qHTS; AID 2786; shares compounds with Giardia FBPA inh-1; Potency, µM (titrated, usually from 57.5 µM), for inactives: at the highest dose viability change, negative = toxicity, actives largely listed as inhibitors; actives 4% (n = 1,500);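 note: Chinese hamster ovary cells used as mammalian cytotoxicity surrogate; viability measured as cellular ATP by luminescence; compound exposure lasted 48 h before reading; nearly all actives have a fitted effect of over 60% in size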
Giardia FBPA inh-2 = confirmation of Giardia fructose-bisphosphate aldolase inhibitors. shares compounds with Giardia FBPA inh-1. purified Giardia aldolase enzyme activity, qHTS. Potency, µM (top dose mostly 57.5 µM), without a hit: at the highest dose activity change, negative = inhibition, actives largely listed as inhibitors. actives 5% (n = 1,500); note: nearly all actives have a fitted effect of over 45% in size
Rabbit FBPA inh = blocks rabbit muscle aldolase in Giardia aldolase selectivity test; actives 4% (n = 1,500); AID 2794; shares compounds with Giardia FBPA inh-1; Rabbit muscle FBPA enzyme inhibition, selectivity counter-screen; Potency, µM (top dose mostly 57.5 µM), for the others: at the top dose activity, negative = inhibition, usual class: inhibitors; note: nearly all actives have a fitted effect of over 60% in size
GAPDH coupling = counter-screen for Giardia aldolase inhibitors: GAPDH coupling enzyme | shares compounds with Giardia FBPA inh-1 | GAPDH coupling enzyme counterscreen, biochemical, qHTS | Potency, µM (highest dose often 57.5 µM), for inactives: at the highest dose activity change, negative = inhibition, hits mostly inhibitors | actives 6% (n = 1,500); note: nearly all actives have a fitted effect of over 55% in size
Active calls of the source: *; ? = inconclusive; · = no result shown; [ ] = remark or other dose. Calls come from the whole dose curve; as a rule, active = well fitted curve in the direction sought with a large enough effect; inconclusive = small, poorly fitted or top-dose-only effect, or another doubt; inactive = no such curve, though single readings can be large; an effect the other way counts as inactive or inconclusive. Unless noted, % is set by controls: 0 for no effect and ±100 for the full control effect; potency is the fitted concentration of half-maximal effect.

SMILES | Giardia FBPA inh-1 | Cruzain inh Det | Cruzain inh noDet | Giardia growth | Mammal cell tox | Giardia FBPA inh-2 | Rabbit FBPA inh | GAPDH coupling
Clc1cccc(OCCn2ccnc2)c1 | 35µM* | · | · | ? | 11% | 11% | 11% | 18%
CC(=O)c1cccc(NC(=S)Nc2cccc3ccccc23)c1 | -25% | · | · | · | · | · | · | ·
CCN(CC)CCN(Cc1cc2cc3c(cc2[nH]c1=O)OCCO3)C(=S)NCC1CCCO1 (stereo not drawn) | 7.9µM* | · | · | 31% | -8% | 7% | 0% | -20%
COc1ccc(-c2csc(NC(=O)c3ccccc3C(=O)O)n2)cc1 | -3% | · | · | · | · | · | · | ·
O=S(=O)(/N=C(/NC(=S)Nc1ccccc1)c1ccccc1)c1ccc(Cl)cc1 | 18µM* | · | · | ? | 10% | 4% | 12% | 18%
c1ccc(CCN2CCCCCC2)nc1 | · | 3% | -2% | · | · | · | · | ·
O=C(COc1ccc(Cl)cc1)NCC(c1ccco1)S(=O)(=O)c1ccc(Cl)cc1 (stereo not drawn) | · | -7% | -10% | · | · | · | · | ·
Cc1ccc(CNC(=O)c2ccc(CSCc3ccccc3C)o2)cc1 | · | 1% | 2% | · | · | · | · | ·
CCCCn1c(SCc2nc3ccccc3s2)nc2ccccc2c1=O | 1% | -5% | -3% | · | · | · | · | ·
CCc1nnc(NC(=O)CN2CCN(CC)CC2)s1 | 3.5µM* | · | · | 2%[10.4 µM] | 1% | 9% | 6% | 14%
COc1ccc(CNc2cc(C)ccc2C)c(OC)c1OC | 6% | -1% | -3% | · | · | · | · | ·
CCOC(=O)C1CCCN(c2c(C(=O)c3ccc(C)cc3)cnc3ccc(OCC)cc23)C1 (stereo not drawn) | · | -1% | 9% | · | · | · | · | ·
COc1nc(N/N=C/c2ccc(-c3ccccc3[N+](=O)[O-])o2)nc(N2CCOCC2)n1 | 4.5µM* | -12% | 14% | -33%[38.3 µM] | -7% | ? | ? | 40µM*
c1ccc(Cn2c3ccccc3c3nnc(SCCN4CCCCC4)nc32)cc1 | 5% | · | · | · | · | · | · | ·
O=S(=O)(c1cccc(C(F)(F)F)c1)N1c2ccccc2-n2cccc2[C@H]1c1cccnc1 | · | -1% | 29% | · | · | · | · | ·
CS(=O)(=O)c1ccc2nc(NC(=O)CN3CCOCC3)sc2c1 | 4.5µM* | · | · | ? | -4% | 2% | 6% | 3%
CCc1nnc(N/N=C/c2ccc(N3CCC(C)CC3)c([N+](=O)[O-])c2)n1N | 7.1µM* | -6% | 0% | ? | -7% | ? | -24% | -27%
Cc1[nH]c2ccccc2c1-c1csc(N)n1 | -30% | · | · | · | · | · | · | ·
CCOc1ccc(-c2nc(SC(C(C)=O)C(=O)N(C)C)c3c(=O)n(C)c(=O)n(C)c3n2)cc1 (stereo not drawn) | · | 4% | -2% | · | · | · | · | ·
N#Cc1cc2cc3c(cc2nc1N1CCCCC1)OCCO3 | 6.3µM* | 0% | -10% | 56µM* | -26% | -9% | -1% | -2%
COc1cc(CNn2cn[nH]c2=S)ccc1OCC(=O)NC(C)(C)C | 10µM* | · | · | ? | -1% | 3% | -1% | 13%
CCNc1nc(NOC)nc(OCC#N)n1 | 5% | -1% | -3% | · | · | · | · | ·
Cc1nc(NC(=O)COc2ccc(Cl)cc2)sc1C(=O)N(C)C | 0% | 2% | -6% | · | · | · | · | ·
Cc1cccc(C(=O)Nc2nnc(-c3cccnc3)o2)c1 | 16µM* | · | · | ? | ? | 4% | -1% | -1%
Cc1ccc(C(C)C)cc1OCCn1cncn1 | 22µM* | · | · | -2%[10.4 µM] | 10% | 4% | -6% | ?
SMILES | Giardia FBPA inh-1 | Cruzain inh Det | Cruzain inh noDet | Giardia growth | Mammal cell tox | Giardia FBPA inh-2 | Rabbit FBPA inh | GAPDH coupling
O=C(CN1CCN(c2ccccc2F)CC1)Nc1nnc(C(F)(F)F)s1 | -2% | · | · | · | · | · | · | ·
Cc1ccc(S(=O)(=O)c2cnc(SC(C)C(=O)Nc3ccccc3)[nH]c2=O)cc1 (stereo not drawn) | · | -8% | 25% | · | · | · | · | ·
O=C(N/N=C/c1c(O)n(-c2ccccc2)c(=S)[nH]c1=O)c1ccccc1 | -16% | · | · | 4%[38.3 µM] | 1% | ? | -17% | ?
Cc1ccc(Cn2c(C3CCCN3c3nc(C)cs3)nc3cc(C(F)(F)F)ccc32)cc1 (stereo not drawn) | 28µM* | · | · | 12% | -10% | 3% | 2% | 12%
CC1=C(c2ccc(Cl)cc2)S(=O)(=O)NC1=NCCCN1CCN(c2cc(C)ccc2C)CC1 | · | -7% | 19% | · | · | · | · | ·
CCOc1ccc(S(=O)(=O)N(CC(=O)Nc2ccc3c(c2)OCO3)c2ccc(C)cc2)cc1 | · | -8% | 1% | · | · | · | · | ·
